A selection: hits, their analogues and other compounds. The true share with any hit is near 32%.
CYP2C19 inhib: blockers of cytochrome P450 2C19 activity – biochemical, luminescence, ADME assay, primary screen. CYP2C19 Supersomes, luciferin-H EGE luminescence, 30 min. P33261. hit rate 21% among 96,000. AID 778, 2007. inhibition, % at 5 µM;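 active = CYP2C19 inhibition above a set limit at 5 µM in the primary screen, cut at about 50% in these data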
CYP2C19 act: human CYP2C19 activators, primary screen, biochemical, luminescence; Cytochrome P450 2C19 (Homo sapiens), P33261; recombinant CYP2C19, luciferin-H EGE luminescence; stronger effect = higher value; 0 = fully inhibited enzyme, 1 = untreated enzyme; activation factor at 5 µM; 96,000 tested, under 10 active; AID 1025, 2008;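 active = activation factor of at least 2 at 5 µM in the primary screen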
CYP2C9 inhib: blockers of cytochrome P450 2C9 activity – biochemical, luminescence, ADME assay, primary screen. P11712. CYP2C9 Supersomes, luciferin-H conversion. inhibition, % at 5 µM. hit rate 20% among 96,000;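 active = blocking of liver enzyme CYP2C9 beyond about 50% at 5 µM, limit read from the data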
Target sequence (P11712 whole entry, looked up): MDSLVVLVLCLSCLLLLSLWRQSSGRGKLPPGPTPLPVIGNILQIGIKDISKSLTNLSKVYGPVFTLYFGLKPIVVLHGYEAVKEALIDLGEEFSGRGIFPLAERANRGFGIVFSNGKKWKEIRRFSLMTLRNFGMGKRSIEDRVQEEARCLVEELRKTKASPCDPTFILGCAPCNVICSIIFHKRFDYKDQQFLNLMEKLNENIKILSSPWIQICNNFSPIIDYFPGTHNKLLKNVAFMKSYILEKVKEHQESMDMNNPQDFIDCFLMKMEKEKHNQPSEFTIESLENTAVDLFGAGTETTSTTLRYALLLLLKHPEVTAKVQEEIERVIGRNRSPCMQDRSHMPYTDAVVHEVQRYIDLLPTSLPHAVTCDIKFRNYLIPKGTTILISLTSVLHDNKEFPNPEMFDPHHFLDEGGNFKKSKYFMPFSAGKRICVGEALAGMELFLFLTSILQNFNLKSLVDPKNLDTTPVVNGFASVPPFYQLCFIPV
PostGolgi yeast: phenotypic screen on post-Golgi transport, primary screen. post-Golgi transport phenotypic cell assay. inhibition, % at 10 µM. hit rate 0.9% among 98,000. AID 739, 2007;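 also: yeast cells grown in 1536-well plates; yeast grown about 18 h at 30C before absorbance read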
CYP2C9 act: human CYP2C9 activators, primary screen, biochemical, luminescence; Cytochrome P450 2C9 (Homo sapiens), P11712; recombinant CYP2C9, luciferin-H conversion; stronger effect = higher value; factor 1 = untreated enzyme, 0 = blocked; activation factor at 5 µM; hit rate 1.4% among 96,000; AID 1024, 2008;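 active = activation factor of 2 or more for CYP2C9 at a 5 µM dose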
PostGolgi ctrl: growth inhibition of yeast control strain, primary screen, counter-screen for post-Golgi transport modulator project; efflux-deficient yeast background strain, growth absorbance A615, 16 h; inhibition, % at 10 µM; hit rate 5% among 98,000
A number is an active result; n = inactive; x = not tested or not shown. Rule as the data show it, unless noted: active = inhibition above about 30%; inactive = the rest.

SMILES | CYP2C19 inhib | CYP2C19 act | CYP2C9 inhib | PostGolgi yeast | CYP2C9 act | PostGolgi ctrl
CCN1C(=O)C2C(c3ccccc3F)NC(Cc3ccc(O)cc3)(C(=O)OC)C2C1=O (stereo unspecified) | n | n | n | n | n | n
COc1ccc(C(=O)NCCn2ccc3ccccc32)cc1OC | n | n | n | n | n | n
COc1ccc(CC(C)N2CCN(c3cccc(C(F)(F)F)c3)CC2)cc1OC (stereo unspecified) | n | n | n | n | n | n
CCn1c(O)c(C=NC2CCCC2)sc1=S | 69 | n | 51 | n | n | n
c1ccc(Nc2nc(-c3cccs3)cs2)nc1 | x | x | x | n | x | 31
CCOC(=O)C1=C(C)Nc2ncnn2C1c1ccccc1F (stereo unspecified) | n | n | n | n | n | n
COc1c(S(=O)(=O)NCCN2CCOCC2)ccc(Cl)c1Cl | 80 | n | n | n | n | n
Cc1ccc(P(=Nc2ccccc2)(N2CCOCC2)N2CCOCC2)o1 | n | n | n | n | n | n
O=P(Cc1ccccn1)(c1ccccc1)c1ccccc1 | n | n | n | n | n | n
C=CCc1ccc(OCC(O)COc2ccc(CC=C)cc2OC)c(OC)c1 | 96.9 | n | 92.9 | n | n | n
CC1=C(C(=O)Nc2ccc(F)cc2)C(c2cccc(C)c2)n2nc(CCCO)nc2N1 (stereo unspecified) | n | n | n | n | n | n
c1ccc(C2COC(c3cccs3)=N2)cc1 (stereo unspecified) | 62 | n | n | n | n | n
COC(=O)c1ccc(COC(=O)c2ccccn2)cc1 | n | n | n | n | n | n
CCCCOC(=O)Nc1ccc(C(N)=O)cc1 | n | n | n | n | n | n
CSC1=N/C(=C\c2ccccc2)C(=O)N1C | n | n | n | n | n | n
Cc1ccc(NC(=O)C2CCCN2S(=O)(=O)c2ccc(F)cc2)c(C)c1 (stereo unspecified) | n | n | n | n | n | n
COC(=O)CN1C(=O)C(C)=C(c2ccc(C)cc2)S1(=O)=O | n | n | n | n | n | n
O=C(Nc1cccc(O)c1)c1noc2c1CCc1ccccc1-2 | n | n | n | n | n | n
O=C(CSCc1ccc(Cl)cc1)c1ccco1 | 73.3 | n | 58.4 | n | n | n
C=CCOC(=O)C1=C(C)NC(=O)NC1C1CC=CCC1 (stereo unspecified) | 97.8 | n | n | n | n | n
CSc1ccccc1NC(=O)c1cc(C(C)C)on1 | n | n | n | n | n | n
CCc1cccc(NS(=O)(=O)c2ccc3c(c2)oc(=O)n3C)c1 | 70.5 | n | n | n | n | 30.5
COc1ccc2[nH]c(=O)c(CNc3cccc(C)c3)cc2c1 | 82 | n | n | n | n | n
Cn1c(SCC(=O)c2ccc(-c3ccccc3)cc2)nnc1-c1ccco1 | 68 | n | 56 | n | n | n
CCCNS(=O)(=O)c1cccn1-c1ncc(C(F)(F)F)cc1Cl | 51 | n | 66 | n | n | n
SMILES | CYP2C19 inhib | CYP2C19 act | CYP2C9 inhib | PostGolgi yeast | CYP2C9 act | PostGolgi ctrl
CCOc1cc(C2Nc3ccccc3C(=O)N2c2ccccc2OC)ccc1O (stereo unspecified) | n | n | 52.3 | n | n | n
CC(CNC(=O)c1cc(Cl)ccc1[N+](=O)[O-])NC(=O)c1cc(Cl)ccc1[N+](=O)[O-] (stereo unspecified) | n | n | n | n | n | n
O=C(C1CCC(C(=O)N2CCc3ccccc32)CC1)N1CCc2ccccc21 (stereo unspecified) | n | n | n | n | n | n
CC(C)OCCCN1CN(S(=O)(=O)c2cccc(Cl)c2)c2nc3ccccc3nc21 | 54.5 | n | 80.7 | n | n | n
CC1CCN(S(=O)(=O)c2cccc(C(=O)O)c2)CC1 | n | n | n | n | n | n
O=C(c1ccco1)N1CCN(S(=O)(=O)Cc2ccc(Cl)cc2)CC1 | 78 | n | n | n | n | n
Cc1[nH]c2ccccc2c1-c1nc2ccccc2[nH]1 | n | n | 68 | n | n | n
CC1=CCC2C(=O)N(c3ccc(C)cc3)C(=O)C2C1 (stereo unspecified) | 63.5 | n | n | n | n | n
COc1ccc(Cl)cc1NC(=O)CN1CCC(n2nnc3cc(C)ccc32)CC1 | 94 | n | n | n | n | n
O=C(CCN1C(=O)c2ccccc2C1=O)Nc1ccc2c(c1)OCCO2 | n | n | n | n | n | 35.1
